Assay [1] concerns the target PU.1 (IVT) (UniProt P17947 1-270). Put plainly: protein-binding microarray (PBM); 20 mM HEPES pH 7.9, 100 mM NaCl, 1 mM DTT, 0.2 mg/mL BSA, 0.02% Triton X-100, 2% milk, 0.4 mg/mL salmon testes DNA; 1 h; temperature not stated; high values mean tight binding. The note with it: dsDNA, one strand shown. Summed up:
(§1)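 Untagged full-length PU.1 was produced by coupled human in vitro transcription/translation and incubated for 1 h on custom double-stranded DNA microarrays in HEPES pH 7.9 containing 100 mM NaCl, 2% milk and salmon testes DNA. Each array carried 20-bp genomic sites and single-nucleotide variants, with 10 probes per site (5 per orientation). Bound protein was detected with anti-PU.1 followed by a fluorescent secondary antibody. Binding values are z-scores calculated from scanned fluorescence after linear-regression normalisation.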

For assay [2] the target is unchanged. Described as above. The note with it: dsDNA, one strand shown. Put shortly: as §1
The source holds these as a separate data set.

The full ranking holds about 3,700 sequences; the median of “z-score” is about 4, and the highest 2% start at about 8.4. What follows is part of a selection rich in the highest values, with near analogues and random picks from the rest.

For “GCCTAGCACGCTTTAGGGAACTACTGTGGGTGCTAGGTCTTGATTCGCTTGACGCTGCTG”, the binding signal in assay [1] is 3.58 z-score.

In turn, “GCCTAGCACCCTAAAGGGAAGTGTAAATAGTGCTAGGTCTTGATTCGCTTGACGCTGCTG” returned a binding signal in assay [1] of 3.27 z-score.

“GCCTAGCACCAAATCAGGAACTGATGCGGGTGCTAGGTCTTGATTCGCTTGACGCTGCTG” registered a binding signal in assay [1] of 3.39 z-score.

“GCCTAGCACTTTTATCAGGAAATGACTGGGTGCTAGGTCTTGATTCGCTTGACGCTGCTG” came in with a binding signal in assay [1] of 0.896 z-score.

In assay [2], “GCCTAGCACTCAGGAGGGAAGTGAAGAAAGTGCTAGGTCTTGATTCGCTTGACGCTGCTG” registered a binding signal of 2.65 z-score.

Consider “GCCTAGCACAGATTGTGGAAGTACTGTGAGTGCTAGGTCTTGATTCGCTTGACGCTGCTG”, for which, in assay [2], the binding signal worked out at 2.73 z-score.

The sequence “GCCTAGCACAGAATAGGGAAGTGAGAAATGTGCTAGGTCTTGATTCGCTTGACGCTGCTG” came in with a binding signal in assay [2] of 6.39 z-score.

“GCCTAGCACCAGAAAAGGAAGTGGGGGTGGTGCTAGGTCTTGATTCGCTTGACGCTGCTG”: in assay [1], the binding signal was 3.51 z-score.

Sequence “GCCTAGCACCTGGGAGGGAACTGAAACTCGTGCTAGGTCTTGATTCGCTTGACGCTGCTG” gave a binding signal in assay [1] of 0.859 z-score.

“GCCTAGCACTGGAAGAGGAAGTGGCACTGGTGCTAGGTCTTGATTCGCTTGACGCTGCTG”: the binding signal in assay [1] was determined as 5.78 z-score.

As for “GCCTAGCACCTTTTAAGGAAGTGCTCACTGTGCTAGGTCTTGATTCGCTTGACGCTGCTG”, the binding signal in assay [1] amounted to 4.92 z-score.

Turning to “GCCTAGCACGAAAAGAGGAAGTAGGATAAGTGCTAGGTCTTGATTCGCTTGACGCTGCTG”, in assay [2], the binding signal worked out at 8.46 z-score.

Take “GCCTAGCACGAAAAGAGGAAGTGAGAAACGTGCTAGGTCTTGATTCGCTTGACGCTGCTG”: the binding signal in assay [2] stood at 8.29 z-score.

In the case of “GCCTAGCACGAAAAGAGGAAGTTGGACATGTGCTAGGTCTTGATTCGCTTGACGCTGCTG”, the binding signal in assay [2] was 8.75 z-score.

In turn, “GCCTAGCACGAAAAGAGGAAGTTGCTTACGTGCTAGGTCTTGATTCGCTTGACGCTGCTG” registered a binding signal in assay [2] of 9.03 z-score.

“GCCTAGCACGAAAAGAGGAAGAGTCTTAGGTGCTAGGTCTTGATTCGCTTGACGCTGCTG”: in assay [1], the binding signal was 5 z-score.

Consider “GCCTAGCACGAAAAAAGGAAGTAGTATAAGTGCTAGGTCTTGATTCGCTTGACGCTGCTG”, for which the binding signal in assay [2] was 6.96 z-score.

Sequence “GCCTAGCACGAAAAGAGGAAATGGGGAGTGTGCTAGGTCTTGATTCGCTTGACGCTGCTG” gave a binding signal in assay [1] of 5.14 z-score.

“GCCTAGCACGAAAAGAGGAAGCCCATGTGGTGCTAGGTCTTGATTCGCTTGACGCTGCTG” registered a binding signal in assay [2] of 5.2 z-score.

Turning to “GCCTAGCACGAAGTAGGGAAGTGAAAGAGGTGCTAGGTCTTGATTCGCTTGACGCTGCTG”, in assay [1], the binding signal was 3.36 z-score.

The sequence “GCCTAGCACGAAAAGGGGAAGTTGGGTTGGTGCTAGGTCTTGATTCGCTTGACGCTGCTG” had a binding signal in assay [2] of 8.21 z-score.

Take “GCCTAGCACGAAAAGAGGAAGTTGGGGAAGTGCTAGGTCTTGATTCGCTTGACGCTGCTG”: in assay [2], the binding signal came to 8.94 z-score.

Sequence “GCCTAGCACGAAAAGAGGAAGTCTTGCATGTGCTAGGTCTTGATTCGCTTGACGCTGCTG” gave a binding signal in assay [2] of 8.22 z-score.

As to “GCCTAGCACAAAAAAAGGAAGTGAAAGTAGTGCTAGGTCTTGATTCGCTTGACGCTGCTG”, in assay [2], the binding signal turned out to be 6.78 z-score.

With “GCCTAGCACGGTGGGAGGAAGTGATCGGTGTGCTAGGTCTTGATTCGCTTGACGCTGCTG”, the binding signal in assay [1] was found to be 3.72 z-score.

With “GCCTAGCACGAAAAGGGGAAGTGAGGGATGTGCTAGGTCTTGATTCGCTTGACGCTGCTG”, the binding signal in assay [2] is 7.81 z-score.

“GCCTAGCACGAAAAAAGGAAGTTGCACAGGTGCTAGGTCTTGATTCGCTTGACGCTGCTG” displayed a binding signal in assay [2] of 6.42 z-score.

“GCCTAGCACTGGGAGGAGAAGTGAAACCTGTGCTAGGTCTTGATTCGCTTGACGCTGCTG” had a binding signal in assay [2] of 1.37 z-score.

In assay [2], “GCCTAGCACTGAAAGAGGAATTGCAACCAGTGCTAGGTCTTGATTCGCTTGACGCTGCTG” displayed a binding signal of 2.04 z-score.

“GCCTAGCACGAAAAGAGGAAGTCTGAAAAGTGCTAGGTCTTGATTCGCTTGACGCTGCTG” yielded a binding signal in assay [2] of 7.48 z-score.

For “GCCTAGCACGAAAAGAGGAAGTTAAAGAAGTGCTAGGTCTTGATTCGCTTGACGCTGCTG”, the binding signal in assay [2] is 8.52 z-score.

Sequence “GCCTAGCACGAAAAGAGGAAGTGAAGTTAGTGCTAGGTCTTGATTCGCTTGACGCTGCTG” had a binding signal in assay [2] of 8.28 z-score.

Regarding “GCCTAGCACAGTTGGAGGAAGTGGCACTTGTGCTAGGTCTTGATTCGCTTGACGCTGCTG”, the binding signal in assay [2] came out at 2.78 z-score.

With “GCCTAGCACGAAAACAGGAAGTGGGGATGGTGCTAGGTCTTGATTCGCTTGACGCTGCTG”, in assay [2], the binding signal was found to be 7.43 z-score.

Sequence “GCCTAGCACCAAAGAAGGAAGTGAAACTGGTGCTAGGTCTTGATTCGCTTGACGCTGCTG” came in with a binding signal in assay [2] of 4.74 z-score.

Sequence “GCCTAGCACCAAAAGAGGAAGTGGTGAAAGTGCTAGGTCTTGATTCGCTTGACGCTGCTG” had a binding signal in assay [2] of 8.4 z-score.

Consider “GCCTAGCACCAAAAGAGGAAGTGAAGCTGGTGCTAGGTCTTGATTCGCTTGACGCTGCTG”, for which the binding signal in assay [2] was 8.37 z-score.

“GCCTAGCACCAAAAGAGGAAGTGGCATATGTGCTAGGTCTTGATTCGCTTGACGCTGCTG” displayed a binding signal in assay [2] of 8.01 z-score.

Turning to “GCCTAGCACCAAAAGAGGAAGTGGTATCAGTGCTAGGTCTTGATTCGCTTGACGCTGCTG”, the binding signal in assay [2] was 8.24 z-score.

Turning to “GCCTAGCACCAAAAGAGGAAGTCAAGCTGGTGCTAGGTCTTGATTCGCTTGACGCTGCTG”, in assay [2], the binding signal amounted to 7.88 z-score.

Sequence “GCCTAGCACCAAAAGAGGAACTGCTGCTGGTGCTAGGTCTTGATTCGCTTGACGCTGCTG” had a binding signal in assay [2] of 6.83 z-score.

Sequence “GCCTAGCACCAAAAGAGGAAGTCAGAGAGGTGCTAGGTCTTGATTCGCTTGACGCTGCTG” gave a binding signal in assay [2] of 7.94 z-score.

Regarding “GCCTAGCACCAAAAGAGGAAGTTGGCAAAGTGCTAGGTCTTGATTCGCTTGACGCTGCTG”, in assay [2], the binding signal was determined as 8.72 z-score.

“GCCTAGCACTGAGAGAGGAAGTAACTTAAGTGCTAGGTCTTGATTCGCTTGACGCTGCTG” registered a binding signal in assay [1] of 5.44 z-score.

As for “GCCTAGCACCTGCCAGGGAAGTGAAATCAGTGCTAGGTCTTGATTCGCTTGACGCTGCTG”, the binding signal in assay [2] is 1.1 z-score.

The sequence “GCCTAGCACGAGAAGAGGAAGTGAGATCTGTGCTAGGTCTTGATTCGCTTGACGCTGCTG” returned a binding signal in assay [2] of 6.45 z-score.

Sequence “GCCTAGCACAAAAAGAGGAAGAGGGGACAGTGCTAGGTCTTGATTCGCTTGACGCTGCTG” registered a binding signal in assay [2] of 5.23 z-score.

In assay [1], “GCCTAGCACAAAGTGGGGAAGTGACAAAAGTGCTAGGTCTTGATTCGCTTGACGCTGCTG” yielded a binding signal of 3.36 z-score.

In turn, “GCCTAGCACAAAAAAGGGAAGTGCCATAAGTGCTAGGTCTTGATTCGCTTGACGCTGCTG” had a binding signal in assay [2] of 7.55 z-score.

“GCCTAGCACAAAAAAGGGAAGTGATTTAAGTGCTAGGTCTTGATTCGCTTGACGCTGCTG” had a binding signal in assay [2] of 8.59 z-score.

Consider “GCCTAGCACAAAAAAGGGAAGTGACATACGTGCTAGGTCTTGATTCGCTTGACGCTGCTG”, for which the binding signal in assay [2] turned out to be 7.76 z-score.

As to “GCCTAGCACAAAAAGGGGAAGTGACATAAGTGCTAGGTCTTGATTCGCTTGACGCTGCTG”, the binding signal in assay [2] is 8.47 z-score.

For the sequence “GCCTAGCACAAAAAAGGGAAGTGAAAATAGTGCTAGGTCTTGATTCGCTTGACGCTGCTG”, the binding signal in assay [2] was determined as 7.69 z-score.

As for “GCCTAGCACGAAAAGAGGAACCGTATGGTGTGCTAGGTCTTGATTCGCTTGACGCTGCTG”, the binding signal in assay [2] was determined as 5.79 z-score.

Consider “GCCTAGCACTAAAAGAGGAAGTGCAACCAGTGCTAGGTCTTGATTCGCTTGACGCTGCTG”, for which, in assay [2], the binding signal turned out to be 8.29 z-score.

For “GCCTAGCACTAAAAGAGGAAGTAGCCAAAGTGCTAGGTCTTGATTCGCTTGACGCTGCTG”, the binding signal in assay [2] amounted to 8.23 z-score.

In turn, “GCCTAGCACTAAAAGAGGAAGTAGGAATAGTGCTAGGTCTTGATTCGCTTGACGCTGCTG” showed a binding signal in assay [2] of 8.36 z-score.

For the sequence “GCCTAGCACTAAAAGAGGAAGTGCATTCAGTGCTAGGTCTTGATTCGCTTGACGCTGCTG”, the binding signal in assay [2] was 8.5 z-score.

“GCCTAGCACTAAAAGAGGAAGAGGAAGAAGTGCTAGGTCTTGATTCGCTTGACGCTGCTG”: in assay [1], the binding signal was 5.75 z-score.

“GCCTAGCACTAAAAGAGGAAGTGACCTCAGTGCTAGGTCTTGATTCGCTTGACGCTGCTG” registered a binding signal in assay [2] of 7.82 z-score.

“GCCTAGCACAGCAGGAGGAAGTGGGTGGAGTGCTAGGTCTTGATTCGCTTGACGCTGCTG” showed a binding signal in assay [1] of 3.97 z-score.

In assay [2], “GCCTAGCACAAAAAAAGGAAATGAAATTAGTGCTAGGTCTTGATTCGCTTGACGCTGCTG” had a binding signal of 3.65 z-score.

For “GCCTAGCACCAAAAGAGGAAGAGTCTGACGTGCTAGGTCTTGATTCGCTTGACGCTGCTG”, the binding signal in assay [2] worked out at 4.26 z-score.

In turn, “GCCTAGCACACAAAAAGGAACTGTTCCCCGTGCTAGGTCTTGATTCGCTTGACGCTGCTG” yielded a binding signal in assay [2] of 2.27 z-score.

(Values after publication PMC6451091, “NextPBM: a platform to study cell-specific transcription factor binding and cooperativity”.)
